# Experimental data as given in PubChem BioAssay.
# Calls of active or inactive are those of the source. Unless noted, the rule behind the calls is not given here.
# Assays:
# [1] = test system: Wnt5a (protein binding on small-molecule microarray); assay: small molecules binding Wnt5a protein – biophysical, small-molecule microarray, 635/667 nm fluorescence, primary screen (AID 1142); conditions: 635 nm fluorescence, higher = more signal;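 note: fluorescence read at 667 nm with signal to noise per printed feature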
# [2] = ATP-based viability of Huh7 replicon cells – cell-based, CellTiter-Glo luminescence, basal, 48 h, cytotoxicity control for HCV replication inhibitor project, primary screen (AID 1143); conditions: higher = more signal, called active from +8 up or from −8 down;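 note: Huh7 hepatoma cells carrying a hepatitis C replication reporter with no stimulus; test concentration not given here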
# [3] = Pseudomonas biofilm growth suppression – PAO1 strain, BacTiter-Glo luminescence, LB-PBS, primary screen (AID 1144); conditions: P. aeruginosa PAO1 biofilm, 12 h, higher = more signal
# [4] = basal CRE-LacZ reporter activity in PC12 – cell-based, unstimulated, primary screen (AID 1145); conditions: no forskolin, luminescence, 4.5 h, higher = more signal, called active from +8 up or from −8 down
# [5] = forskolin-driven CRE-LacZ activity in PC12 – cell-based, CRE-LacZ reporter, forskolin-stimulated, primary screen (AID 1146); conditions: luminescence, 4.5 h, higher = more signal, called active from +8 up or from −8 down;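 note: PC12 cells with 6xCRE LacZ reporter stimulated by forskolin 10 µM; beta-galactosidase reporter signal reflecting CREB driven transcription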
# [6] = molecular target: Streptavidin (Streptomyces avidinii) (UniProt P22629); assay: compounds binding control protein streptavidin – biophysical, small-molecule microarray, 635/667 nm fluorescence, artefact control for SMM compound annotation, primary screen (AID 1147); conditions: higher = more signal;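 note: signal reflects streptavidin binding to arrayed compounds as a control protein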
# [7] = probe aInhba binding on compound microarray – biochemical, small-molecule microarray, 635/667 nm fluorescence, primary screen (AID 1148); conditions: higher = more signal;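 note: score merges 667nm spot fluorescence with signal-to-noise for antibody binding to printed compounds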
# Torsin-1A (Homo sapiens) [8] = molecular target: Torsin-1A (Homo sapiens) (UniProt O14656); assay: TOR1A wild-type binding on microarray – cell lysate, small-molecule microarray, lysate, 635/667 nm, primary screen (AID 1149); conditions: COS7 hTOR1A-WT lysate, 635 nm fluorescence, higher = more signal
# Torsin-1A (Homo sapiens) [9] = molecular target: Torsin-1A (Homo sapiens) (UniProt O14656); assay: torsin A mutant lysate binding on microarrays – cell lysate, small-molecule microarray, COS7 lysate, 635/667 nm fluorescence, primary screen (AID 1150); conditions: COS7 hTOR1A mutant lysate, 635 nm fluorescence, higher = more signal;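 note: score pools 667 nm emission and signal to noise measuring lysate protein binding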
# [10] = test system: Sonic hedgehog protein (Shh); assay: Sonic hedgehog microarray binding compounds – biochemical, small-molecule microarray, 635/667 nm fluorescence, primary screen (AID 1151); conditions: 635 nm fluorescence, higher = more signal;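 note: Shh protein binding to compounds spotted on small-molecule microarray slides; score combines spot fluorescence intensity with signal-to-noise across triplicate slides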
# [11] = optical density shifts of acrAB sulA E. coli – strain DRC41, OD650, 48 h, E. coli filamentation inducer project, primary screen (AID 1152); conditions: higher = more signal, called active from +8 up or from −8 down;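 note: E. coli MC1000 strain DRC41 lacking acrAB efflux pump and sulA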
# [12] = probe aLefty1 binding on compound microarray – biochemical, small-molecule microarray, 635/667 nm fluorescence, primary screen (AID 1153); conditions: higher = more signal;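 note: score merges spot fluorescence with signal-to-noise ratio from the scanned slide images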
# [13] = plasmodial surface anion channel blockers, osmotic lysis – cell-based, P. falciparum Indochina, OD700, 1 h, primary screen (AID 1154); conditions: P. falciparum Indochina infected RBC osmotic lysis, higher = more signal, called active from +8 up or from −8 down
# [14] = plasmodial surface anion channel blockers, osmotic lysis – cell-based, P. falciparum Indochina, OD700, 2 h, primary screen (AID 1155);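 note: lysis reports solute entry through the parasite surface anion channel PSAC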; conditions: P. falciparum Indochina infected erythrocytes, higher = more signal, called active from +8 up or from −8 down
# [15] = changes in parasitized red cell lysis, either direction – P. falciparum Indochina, OD700, 3 h, PSAC antagonist project, primary screen (AID 1156); conditions: P. falciparum-infected erythrocytes, osmotic lysis, higher = more signal, called active from +8 up or from −8 down
# [16] = plasmodial surface anion channel blockers, osmotic lysis – cell-based, P. falciparum Indochina, OD700, 18 h, primary screen (AID 1157); conditions: P. falciparum Indochina infected erythrocytes, osmotic lysis OD700, 18 h; higher = more signal, called active from +8 up or from −8 down
# [17] = S6 kinase pathway phospho-S6 level changes – cell-based, A549, cytoblot, luminescence, serum-stimulated, primary screen (AID 1158); conditions: 5 h, higher = more signal;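 note: serum-stimulated A549 lung adenocarcinoma cells; signal is phosphorylated S6 detected by cytoblot immunostaining with HRP secondary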
# [18] = molecular target: NADPH oxidase 2 (Homo sapiens) (UniProt P04839); assay: compounds shifting NOX2 Amplex Red fluorescence – cell-based, HEK293-NOX2, PMA-stimulated, NOX inhibitor project, primary screen (AID 1159); conditions: 45 min, higher = more signal, called active from +8 up or from −8 down; note: test concentration not given here
# [19] = molecular target: NADPH oxidase 4 (Homo sapiens) (UniProt Q9NPH5); assay: compounds shifting NOX4 Amplex Red fluorescence – cell-based, HEK293-NOX4, tetracycline-induced, NOX inhibitor project, primary screen (AID 1160); conditions: HEK293-NOX4, Amplex Red H2O2 fluorescence, 45 min; higher = more signal, called active from +8 up or from −8 down
# [20] = molecular target: NADPH oxidase 5 (Homo sapiens) (UniProt Q96PH1); assay: compounds shifting NOX5 Amplex Red fluorescence – cell-based, HEK293-NOX5, NOX inhibitor project, primary screen (AID 1161); conditions: HEK293-NOX5, ionomycin, 45 min, higher = more signal
# Sequence of NADPH oxidase 5 (Homo sapiens) (Q96PH1 whole entry, looked up): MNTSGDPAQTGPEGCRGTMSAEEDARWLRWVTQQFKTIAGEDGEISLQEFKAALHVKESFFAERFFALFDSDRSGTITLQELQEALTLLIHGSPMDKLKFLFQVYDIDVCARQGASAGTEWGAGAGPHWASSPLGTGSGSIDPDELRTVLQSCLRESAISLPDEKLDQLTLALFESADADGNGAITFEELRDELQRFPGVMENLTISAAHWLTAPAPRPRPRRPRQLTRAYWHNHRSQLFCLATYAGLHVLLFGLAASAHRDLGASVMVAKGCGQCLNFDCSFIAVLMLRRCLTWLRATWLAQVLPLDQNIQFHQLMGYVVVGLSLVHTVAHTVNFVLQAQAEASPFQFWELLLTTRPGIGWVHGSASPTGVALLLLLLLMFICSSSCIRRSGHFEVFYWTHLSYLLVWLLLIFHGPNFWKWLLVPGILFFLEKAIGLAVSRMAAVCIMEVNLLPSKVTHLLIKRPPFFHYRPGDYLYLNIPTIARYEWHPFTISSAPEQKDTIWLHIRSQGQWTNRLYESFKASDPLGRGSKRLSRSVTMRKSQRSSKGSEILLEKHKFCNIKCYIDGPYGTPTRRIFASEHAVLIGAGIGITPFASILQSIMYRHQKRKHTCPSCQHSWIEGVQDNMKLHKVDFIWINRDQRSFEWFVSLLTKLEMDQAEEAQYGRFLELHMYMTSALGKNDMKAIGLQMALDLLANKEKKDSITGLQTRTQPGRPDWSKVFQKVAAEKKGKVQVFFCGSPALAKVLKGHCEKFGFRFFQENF
# Sequence of Torsin-1A (Homo sapiens) (O14656 whole entry, looked up): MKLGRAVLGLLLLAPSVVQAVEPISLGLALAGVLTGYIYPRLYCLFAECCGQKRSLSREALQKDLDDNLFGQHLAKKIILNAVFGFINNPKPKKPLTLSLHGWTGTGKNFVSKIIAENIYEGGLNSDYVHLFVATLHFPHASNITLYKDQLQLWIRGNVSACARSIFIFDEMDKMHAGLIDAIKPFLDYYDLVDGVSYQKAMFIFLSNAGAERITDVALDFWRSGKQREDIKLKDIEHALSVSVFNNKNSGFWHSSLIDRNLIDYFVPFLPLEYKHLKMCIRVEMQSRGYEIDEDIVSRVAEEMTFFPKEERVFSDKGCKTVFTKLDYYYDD
# Sequence of NADPH oxidase 4 (Homo sapiens) (Q9NPH5 whole entry, looked up): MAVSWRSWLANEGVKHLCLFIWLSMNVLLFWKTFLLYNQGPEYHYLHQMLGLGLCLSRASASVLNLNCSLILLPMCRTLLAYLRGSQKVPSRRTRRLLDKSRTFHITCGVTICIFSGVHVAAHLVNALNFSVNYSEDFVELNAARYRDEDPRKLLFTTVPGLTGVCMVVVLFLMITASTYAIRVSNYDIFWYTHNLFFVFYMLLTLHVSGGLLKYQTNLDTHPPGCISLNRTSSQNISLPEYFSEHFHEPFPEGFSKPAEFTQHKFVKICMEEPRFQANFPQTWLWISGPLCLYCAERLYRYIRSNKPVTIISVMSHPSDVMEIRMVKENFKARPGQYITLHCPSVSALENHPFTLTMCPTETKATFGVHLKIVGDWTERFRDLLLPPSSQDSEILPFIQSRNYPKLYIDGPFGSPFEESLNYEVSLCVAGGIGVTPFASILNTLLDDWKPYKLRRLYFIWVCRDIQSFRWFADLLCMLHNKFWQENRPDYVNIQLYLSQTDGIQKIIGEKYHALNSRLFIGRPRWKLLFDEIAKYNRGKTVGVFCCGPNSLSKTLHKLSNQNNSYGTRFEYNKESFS
# Sequence of Streptavidin (Streptomyces avidinii) (P22629 whole entry, looked up): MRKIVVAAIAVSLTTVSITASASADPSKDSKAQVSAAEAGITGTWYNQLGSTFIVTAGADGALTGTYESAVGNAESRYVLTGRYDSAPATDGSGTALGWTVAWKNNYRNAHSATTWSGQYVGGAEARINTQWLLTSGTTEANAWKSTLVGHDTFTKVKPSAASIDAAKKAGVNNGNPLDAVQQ
# Sequence of NADPH oxidase 2 (Homo sapiens) (P04839 whole entry, looked up): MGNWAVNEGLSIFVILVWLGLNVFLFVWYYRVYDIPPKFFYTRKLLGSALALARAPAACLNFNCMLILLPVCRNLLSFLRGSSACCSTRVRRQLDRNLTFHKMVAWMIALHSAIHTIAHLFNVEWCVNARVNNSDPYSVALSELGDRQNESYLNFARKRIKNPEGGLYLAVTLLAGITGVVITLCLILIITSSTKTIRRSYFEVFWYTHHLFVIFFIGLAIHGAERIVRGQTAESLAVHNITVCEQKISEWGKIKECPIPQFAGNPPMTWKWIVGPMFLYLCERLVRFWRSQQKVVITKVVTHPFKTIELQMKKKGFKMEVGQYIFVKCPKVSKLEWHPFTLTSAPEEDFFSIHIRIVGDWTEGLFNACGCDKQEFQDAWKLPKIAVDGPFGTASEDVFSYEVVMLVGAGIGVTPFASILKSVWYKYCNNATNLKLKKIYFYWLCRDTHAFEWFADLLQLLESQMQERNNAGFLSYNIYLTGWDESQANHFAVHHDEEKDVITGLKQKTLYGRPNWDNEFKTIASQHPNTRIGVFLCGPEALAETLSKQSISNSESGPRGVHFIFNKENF
Structure (SMILES),composite z-score [1],z-score [2],z-score [3],z-score [4],z-score [5],composite z-score [6],composite z-score [7],composite z-score (Torsin-1A (Homo sapiens) [8]),composite z-score (Torsin-1A (Homo sapiens) [9]),composite z-score [10],z-score [11],composite z-score [12],z-score [13],z-score [14],z-score [15],z-score [16],z-score [17],z-score [18],z-score [19],z-score [20]
COC(=O)C(C(=O)OC)C1CCCC(=O)C1 (stereo not given),-0.155,-0.509 (inactive),-0.619 (inactive),-0.886 (inactive),-0.0388 (inactive),0.402,-0.274,0.622,1.42,0.769,-1.06 (inactive),-0.284,0.69 (inactive),-0.176 (inactive),0.426 (inactive),-0.29 (inactive),0.649,-1.18 (inactive),-1.61 (inactive),0.921
CC(CCN1CCc2nc(-c3ccccc3)c(-c3ccccc3)cc2C1)=NO[C@@H](C)c1cc(-c2c(C)cc(C)cc2C)no1,-0.405,-2.58 (inactive),-0.832 (inactive),2.71 (inactive),-0.426 (inactive),2.15,-0.159,0.199,0.153,-0.387,-1.03 (inactive),-0.0099,-0.0185 (inactive),-0.429 (inactive),1.5 (inactive),-1.37 (inactive),0.831,-0.861 (inactive),-0.901 (inactive),-0.296
CC(C)=NO[C@@H](C)c1cn([C@H](CO)Cc2ccccc2)nn1,0.0949,-0.172 (inactive),-0.643 (inactive),0.573 (inactive),-0.537 (inactive),0.561,-0.0681,0.818,0.39,0.469,-1.99 (inactive),0.423,-0.407 (inactive),-1.7 (inactive),-0.222 (inactive),-1.75 (inactive),1.54,-0.689 (inactive),0.0692 (inactive),0.628
CC(=O)OC[C@H]1O[C@H](CC=NO[C@H](C)c2cn([C@@H]3COC[C@H]3O)nn2)C=C[C@@H]1OC(C)=O,0.104,-0.29 (inactive),-0.745 (inactive),-0.724 (inactive),-0.538 (inactive),0.182,-0.0494,-0.0469,-0.108,0.165,-0.676 (inactive),-0.27,-0.279 (inactive),-1.7 (inactive),-0.115 (inactive),-1.7 (inactive),1.22,-1.01 (inactive),0.127 (inactive),0.0052
CC(C)[C@@H](OCc1ccccc1)[C@H](C)C=NO[C@H](C)c1cn([C@@H]2COC[C@H]2O)nn1,0.31,-0.703 (inactive),1.28 (inactive),0.927 (inactive),-0.379 (inactive),0.0286,-0.0843,1.4,1.56,0.371,0.112 (inactive),-0.111,0.551 (inactive),-0.119 (inactive),-0.541 (inactive),0.172 (inactive),-0.995,0.542 (inactive),0.827 (inactive),0.704
CC(CCN1CCCc2nc(C)c(C)cc21)=NOC[C@@H](C)[C@H](OCc1ccccc1)C(C)C,-0.257,-1.01 (inactive),-0.47 (inactive),-1.14 (inactive),-0.186 (inactive),-0.983,-0.101,-0.469,-0.931,0.0185,0.259 (inactive),-0.147,1.25 (inactive),-1.75 (inactive),-0.167 (inactive),-1.84 (inactive),2,-2.43 (inactive),-1.68 (inactive),-1.12
COC(=O)C1=C(C)N(Cc2ccccc2)C2=C3C(=O)OCC[C@@H]3[C@@](O)(C(=O)OC)C(=O)N2[C@@H]1c1ccccc1,0.226,-0.0119 (inactive),-0.356 (inactive),4.9 (inactive),-1.1 (inactive),0.299,-0.0221,-0.154,0.319,0.404,0.884 (inactive),-0.286,0.121 (inactive),0.132 (inactive),0.0954 (inactive),0.126 (inactive),0.0012,0.0769 (inactive),-0.0428 (inactive),0.251
COC(=O)CC=C[C@@H](C)[C@@H](C=NOC[C@@H](O)COCc1ccco1)OC,-0.302,0.545 (inactive),1.47 (inactive),-1.05 (inactive),-0.252 (inactive),0.457,-0.214,3.02,2.69,1.99,0.245 (inactive),-0.202,0.202 (inactive),0.322 (inactive),-0.0838 (inactive),0.145 (inactive),0.564,-0.499 (inactive),0.024 (inactive),0.403
